In the library only some 22% were active in any assay of this set; here they are far more common.
CHX counter = counter-screen hit for Shiga toxin inhibitors, cycloheximide; cell reporter, cycloheximide protein synthesis inhibition counterscreen; max response, %; actives 12% (n = 300,000); in the data active = max response mostly above about 13%, no sharp cut-off; inactive = mostly below about 14%; also: read at 38.3 µM for the half of the compounds with a filed dose; 0% is about no effect
Pf growth 96h = P. falciparum growth inhibition at 96 hour, primary screen for plastid delayed-death inhibitors | P. falciparum luciferase reporter growth, 96 h | Potency, µM (titrated, usually from 28.7 µM), for the others: at the top dose activity change, negative = inhibition, actives largely listed as inhibitors | actives 6.9% (n = 320,000) | AID 504834; also: potency is read from the fitted curve at half-maximal effect; % is scaled to controls: 0 for no effect and ±100 for the full control effect
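Two parasite generations (96 h, 37 C, 5% CO2) of compound exposure in infected erythrocytes (0.05% parasitemia, 2% hematocrit). Luciferase-reporter P. falciparum; decreased luminescence indicates inhibited growth, aimed at apicoplast-acting delayed death.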
Pf growth 48h = P. falciparum growth inhibition at 48 hours (one generation); Potency, µM (top dose mostly 28.7 µM), without a hit: at the top dose activity change, negative = inhibition, most hits filed as inhibitors; P. falciparum luciferase growth in erythrocytes, 48 h; actives 5.9% (n = 310,000); also: potency is read from the fitted curve at half-maximal effect; % is scaled to controls: 0 for no effect and ±100 for the full control effect
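A one-generation exposure of luciferase-tagged malaria parasites in RPMI 1640/Albumax erythrocyte culture, 37 C and 5% CO2. Inhibition is inferred from decreased luminescence after adding detection reagent.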
Shiga toxin inh = Shiga toxin inhibition. Vero cells, Shiga toxin protein synthesis inhibition reporter. inhibition, % at 38.7 µM. actives 9.2% (n = 290,000). AID 2315; in the data active = inhibition mostly above about 28%, no sharp cut-off; inactive = mostly below about 43%; also: 0% is about no effect
LmPK inhibitor = inhibitors of Leishmania mexicana pyruvate kinase. purified LmPK, Kinase-Glo ATP luminescence, 1 h. Potency, µM (series often up to 57.5 µM), for the others: at the top dose activity change, negative = inhibition, usual class: inhibitors. actives 0.37% (n = 290,000); also: potency is read from the fitted curve at half-maximal effect; % is scaled to controls: 0 for no effect and ±100 for the full control effect
Target sequence (Q27686 whole entry, looked up): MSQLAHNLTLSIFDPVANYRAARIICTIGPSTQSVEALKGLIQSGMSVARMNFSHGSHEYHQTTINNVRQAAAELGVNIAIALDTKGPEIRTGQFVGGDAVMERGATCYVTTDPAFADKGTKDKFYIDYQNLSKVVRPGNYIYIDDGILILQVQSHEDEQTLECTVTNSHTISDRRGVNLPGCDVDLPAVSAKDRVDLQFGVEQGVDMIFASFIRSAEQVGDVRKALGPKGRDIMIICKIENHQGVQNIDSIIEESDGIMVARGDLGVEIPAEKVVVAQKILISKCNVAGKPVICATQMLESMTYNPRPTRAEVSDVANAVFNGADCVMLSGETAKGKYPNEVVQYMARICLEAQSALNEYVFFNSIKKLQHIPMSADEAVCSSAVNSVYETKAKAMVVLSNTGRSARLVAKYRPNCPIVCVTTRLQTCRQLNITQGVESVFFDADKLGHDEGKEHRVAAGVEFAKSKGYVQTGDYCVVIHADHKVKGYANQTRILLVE
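Purified LmPK (0.1 nM) converted ADP (0.1 mM) to ATP with PEP (0.5 mM) in imidazole buffer pH 7.2 with KCl and MgCl2, 1 h at room temperature. ATP was read by Kinase-Glo luminescence; data normalized to uninhibited and no-enzyme controls.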
The depositor's hits bear a star; ? = inconclusive; . = no result given; + = active, no number; [ ] = remark or other dose. Unless noted, calls follow the shape of the dose curve; as a rule, active = well fitted inhibition curve with a large enough effect; inconclusive = small, poorly fitted or top-dose-only effect, or another doubt; inactive = no such curve, though single readings can be large or run the other way.

SMILES	CHX counter	Pf growth 96h	Pf growth 48h	Shiga toxin inh	LmPK inhibitor
c1ccc(C(c2nnnn2Cc2ccco2)N2CCN(C3CCCC3)CC2)cc1 (configuration not stated)	8	?	-3%	36	2%
O=C(c1cccc(Cl)c1)N1CCC(N2CCC(C(=O)N3CCCC3)CC2)CC1	21*	15µM*	?	-1	2%
CCC(C)(C)n1nnnc1C(c1cc2cc(C)ccc2[nH]c1=O)N1CCCc2ccccc21 (configuration not stated)	8	?	.	22	0%
Cc1ccc(CNC(=O)COC(=O)c2ccc(Br)o2)cc1	.	-2%	-23%	.	.
Clc1cccc(Cl)c1CSc1nnc([C@@H]2CCCN2)o1	-1	45%	6%	21	1%
O=C(N/N=C/c1cc(Br)c(Br)o1)C(O)c1ccccc1 (configuration not stated)	2	?	-15%	12	-1%
CCOC(CNC(=O)CN1C(=O)COc2ccc(S(=O)(=O)N3CCCC3)cc21)OCC	-2	?	12%	20	-3%
CC(=O)c1cccc(NC(=O)Nc2cnn(Cc3ccc(Cl)cc3Cl)c2)c1	-1	9.3µM*	.	-24	0%
CC(OC(=O)c1ccc(NC(=O)CC#N)cc1)C(=O)Nc1ccc2c(c1)OCCO2 (configuration not stated)	.	-14%	?	.	.
CCc1sc(C(=O)NCCCn2ccnc2)cc1Br	4	?	-79%	.	-1%
O=C(c1ccc2[nH]ccc2c1)N1CCCC(Nc2ccccc2)C1 (configuration not stated)	-6	3%	18%	13	5%
CN(C(=O)COc1ccc(Cl)cc1Br)C1CCCCC1	45*	-16%	-11%	72*	-2%
O=C(Nc1ccc(F)cc1)c1cccc2c1C(=O)N(CC1CCCO1)C2 (configuration not stated)	0	25%	?	6	0%
Cc1ccc(S(=O)(=O)Nc2ccccc2F)cc1C(=O)OC(C)C(=O)N1CCOCC1 (configuration not stated)	.	9%	21%	.	.
CCC(=O)Nc1ccc(C(=O)Cn2ncc(Cl)c(Cl)c2=O)cc1	46*	-9%	-21%	54*	1%
CC(C)(C)OC(=O)N1CCC(c2cc(-c3cccs3)n[nH]2)CC1	26*	?	2%	20	3%
COc1ccc(C2c3c(-c4ccccc4O)n[nH]c3C(=O)N2CCc2ccc(OC)c(OC)c2)cc1 (configuration not stated)	7	46%	7.4µM*	-13	1%
Cc1ccc2oc(Nc3nc(-c4ccccc4)cc(=O)[nH]3)nc2c1	11	0.83µM*	?	3	0%
COc1cc(Cl)ccc1OCc1cc(C(=O)N2CCCC(OC)C2)no1 (configuration not stated)	54*	18%	29%	80*	-5%
COc1ccc(-c2csc(NC(=O)c3ccccc3Br)c2C(=O)O)cc1	-2	13%	-1%[0.00184 µM]	4	5%
COc1ccc(/C=N/N=C2/NC(=O)C(c3ccccc3)(c3ccccc3)S2)cc1	5	-9%	.	-15	4%
COc1ccc(C2/C=C\CN(C(=O)C3CC3)C(Cc3ccccc3)C(=O)N2Cc2ccc(F)cc2)cc1 (configuration not stated)	15	.	.	-7	.
CN1CCC(NC(=O)c2cccc(Oc3ccccc3)c2)CC1	-3	10%	-1%	-11	-3%
Cc1cc(CN2CCCC(C(=O)Nc3ccc(-c4nc5ccccc5[nH]4)cc3)C2)n[nH]1 (configuration not stated)	29*	7%	?	42	2%
CCn1c(SCC(=O)Nc2ccc3c(c2)OCO3)nc2c1c(=O)n(C)c(=O)n2C	12	?	12%	-3	1%
SMILES	CHX counter	Pf growth 96h	Pf growth 48h	Shiga toxin inh	LmPK inhibitor
COc1cc2cc(CN(CCc3cccc(C)c3)C(=S)NCCCN(C)C)c(=O)[nH]c2cc1OC	-2	32%	13µM*	-9	1%
CC1=NN(C(=O)c2ccccc2F)C(O)(c2ccc(Cl)cc2)C1 (configuration not stated)	15	13µM*	0%	57	-1%
CSCC[C@H](NC(=O)[C@H](CO)NC(=O)[C@H](Cc1ccc(O)cc1)NC(=O)[C@@H](N)CO)C(=O)N[C@@H](CCC(=O)O)C(=O)N[C@@H](Cc1cnc[nH]1)C(=O)N[C@@H](Cc1ccccc1)C(=O)N[C@@H](CCCNC(=N)N)C(=O)N[C@@H](Cc1c[nH]c2ccccc12)C(=O)NCC(=O)N[C@@H](CCCCN)C(=O)N1CCC[C@H]1C(=O)N[C@H](C(=O)NCC(=O)N[C@@H](CCCCN)C(=O)N[C@@H](CCCCN)C(=O)N[C@@H](CCCNC(=N)N)C(=O)N[C@@H](CCCNC(=N)N)C(=O)N1CCC[C@H]1C(=O)N[C@H](C(=O)N[C@@H](CCCCN)C(=O)N[C@H](C(=O)N[C@@H](Cc1ccc(O)cc1)C(=O)N1CCC[C@H]1C(=O)N[C@@H](CC(N)=O)C(=O)NCC(=O)N[C@@H](C)C(=O)N[C@@H](CCC(=O)O)C(=O)N[C@@H](CC(=O)O)C(=O)N[C@@H](CCC(=O)O)C(=O)N[C@@H](CO)C(=O)N[C@@H](C)C(=O)N[C@@H](CCC(=O)O)C(=O)N[C@@H](C)C(=O)N[C@@H](Cc1ccccc1)C(=O)N1CCC[C@H]1C(=O)N[C@@H](CC(C)C)C(=O)N[C@@H](CCC(=O)O)C(=O)N[C@@H](Cc1ccccc1)C(=O)O)C(C)C)C(C)C)C(C)C	-4	.	.	-5	.
Clc1ccc2oc3c(Cl)ncnc3c2c1	-2	13%	5%	-8	8%
Cc1cc(NC(=O)c2nn3cccnc3c2Cl)no1	40*	205%	.	34*	-12%
CCc1ccc(Nc2ncc3c(n2)CC(C)CC3=O)cc1 (configuration not stated)	47*	?	144%	96*	3%
O=C(CC1CS(=O)(=O)CC1CC(=O)Nc1ccc2c(c1)OCCO2)Nc1ccc2c(c1)OCCO2 (configuration not stated)	51*	-9%	40%	107*	-6%
CCCCc1ccc(/C(C)=N/Nc2cc(N3CCOCC3)nc(C)n2)cc1	-2	1%	?	.	7%
O=S(=O)(Nc1ccc(O)c(Sc2nc3ccccc3s2)c1)c1ccc(F)cc1	9	-28%	-12%	-16	1%
Cn1c(=O)n(Cc2ccccc2)c(=O)c2c1nc1n2CCCN1Cc1ccccc1	-2	?	?	-1	-4%
COc1cccc(/C=N/Nc2nc3ccccc3[nH]2)c1OC	52*	10µM*	?	114*	-2%
O=C(C1CCC(CNc2c(N3CCCCC3)c(=O)c2=O)CC1)N1CCc2ccccc2C1 (configuration not stated)	-3	-44%	9.3µM*	-8	4%
CC(=O)c1c(C)[nH]c(C(=O)COc2ccc3ccc(=O)oc3c2)c1C	.	?	10µM*	.	.
N#C/C(=C\c1ccc(-c2cccc([N+](=O)[O-])c2)o1)c1nnc(N2CCOCC2)n1-c1ccccc1	-2	?	?	5	0%
CN(C)c1oc(-c2ccccc2Cl)nc1P(=O)(c1ccccc1)c1ccccc1	-4	12µM*	.	-14	12%
CN(C)CCNC(=O)/C(=C/c1ccc(-c2ccc(Cl)cc2)o1)NC(=O)c1ccccc1	-13	29%	13µM*	-17	-2%
Cn1cnnc1SCC(=O)c1ccc(OC(F)F)cc1	-2	-4%	.	-6	-9%
CC(C)c1nnc(NC(=O)Cc2ccccc2[N+](=O)[O-])s1	12*	0%	47%	+	-1%
Cc1ccc(C(=O)Nc2ccccc2Cl)cc1	37*	-11%	205%	.	-20%
Cc1ccc(N2NC3(CCN(C(N)=O)CC3)NC2=O)cc1	-2	31%	17%	15	1%
Cc1c(C(=O)NCC(C)C)sc2nc(-c3ccc(F)cc3)cn12	21*	29%	41%	23	-5%
CCC1=NN(C(=O)Cc2ccc(OC)c(OC)c2)C(O)(C(F)(F)F)C1 (configuration not stated)	-2	-19%	24%	-6	2%
CCOC(=O)c1sc2cccc(Cl)c2c1N	3	20%	-1%	14	-2%
O=C(Nc1nc2ccsc2c(=O)s1)c1ccc(Cl)cc1	30*	305%	215%	88*	-11%
Cc1noc(C)c1-c1ccc2ncnc(NCc3ccccc3F)c2c1	14	.	.	14	.
Cc1ccc(C(=O)NCC(=O)NC23CC4CC(CC(C4)C2)C3)cc1	37*	71%	73%	69*	-4%
